Seven compounds from PubChem BioAssay (EPA / NIEHS) can be followed below.

The nature of assay [1]: ATG_CRE_CIS: Attagene CIS-FACTORIAL HepG2 Assay for human cAMP Responsive Element (CRE) binding protein 3 (AID 2282926). The settings on record: HepG2 CRE cis-reporter, Attagene multiplexed mRNA; actives raise or lower the signal. In a few lines:
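Readout: fluorescently labelled reporter transcripts resolved by capillary electrophoresis after RT-PCR, taken 24 h post-dosing in transfected HepG2. Endogenous transcription factor activity drives each cis-element reporter; gain or loss of signal fitted relative to DMSO control.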

The target in assay [2] is CCAAT/enhancer-binding protein beta (Homo sapiens) (UniProt P17676). Briefly: ATG_C_EBP_CIS: Attagene CIS-FACTORIAL HepG2 Assay for human CCAAT/Enhancer Binding Protein (C/EBP) beta (AID 2282927). The settings on record: HepG2 Attagene cis-factorial transcription factor reporter; actives raise or lower the signal. The procedure, abridged: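 Endogenous transcription factor activity in human liver HepG2 cells is inferred from induction of a CEBPB-linked reporter mRNA. Exposure lasts 24 h; activity is fitted in both directions relative to DMSO.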

Assay [3] can be described thus: ATG_CMV_CIS: Attagene CIS-FACTORIAL HepG2 Assay for human CMV (Internal Marker) (AID 2282928).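 Also: endpoint acts as a background internal control marker rather than a target.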 The settings on record: HepG2 CMV promoter reporter, transcription factor profiling; actives raise or lower the signal. The procedure, abridged:
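Readout: fluorescent reporter cDNA fragments separated by capillary electrophoresis after RT-PCR and HpaI cut. Cells: HepG2 carrying transfected cis-promoter reporter constructs, dosed 24 h. Endpoint serves as background internal-marker control, fit bidirectionally versus DMSO.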

A short description of assay [4]: ATG_DR4_LXR_CIS: Attagene CIS-FACTORIAL HepG2 Assay for human Liver X Receptor (LXR), DR4 submotif (AID 2282929). The settings on record: HepG2 Attagene DR4 cis-reporter, mRNA transcription; actives raise or lower the signal. In a few lines:
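Measures endogenous transcription factor activity via a DR4-driven reporter transcript in human HepG2 cells. Compounds incubated 24 h; mRNA quantified by RT-PCR and capillary electrophoresis, analysed as gain or loss of signal versus DMSO.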

Assay [5] has as its target Aryl hydrocarbon receptor (Homo sapiens) (UniProt P35869). Briefly: ATG_Ahr_CIS: Attagene CIS-FACTORIAL HepG2 Assay for human Aryl Hydrocarbon Receptor (Ahr) (AID 2282930). To be noted: HepG2 AhR cis-factorial reporter transcription; actives raise or lower the signal. In a few lines: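 Transient MRTU transfection of HepG2 → 24 h compound exposure → total RNA, oligo(dT) RT → PCR, 6-FAM extension, HpaI cut → CE fluorescence. DMSO = baseline; bidirectional curve fit.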

The nature of assay [6]: ATG_AP_1_CIS: Attagene CIS-FACTORIAL HepG2 Assay for human Activator Protein 1 (AP-1) (AID 2282931). To be noted: HepG2 Attagene cis-factorial AP-1 reporter mRNA; actives raise or lower the signal. In a few lines: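 Bidirectional concentration-response fitting against DMSO controls. Underlying signal: reporter mRNA from cis-promoter constructs in transiently transfected HepG2, measured after 24 h by RT-PCR and capillary electrophoresis.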

Assay [7] can be described thus: ATG_AP_2_CIS: Attagene CIS-FACTORIAL HepG2 Assay for human Activator Protein 2 (AP-2) (AID 2282932). The settings on record: HepG2 AP-2 cis-reporter, Attagene transcription factor profiling; actives raise or lower the signal. In a few lines: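 Endogenous transcription factor activity is reported through transfected multiplex reporter constructs in HepG2, after 24 h of compound exposure. Transcripts were quantified by RT-PCR and capillary electrophoresis of fluorescent fragments. Bidirectional fit against DMSO.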

A short description of assay [8]: ATG_BRE_CIS: Attagene CIS-FACTORIAL HepG2 Assay for human Bone Morphogenetic Protein (BMP) Response Element (BRE) (AID 2282933). To be noted: HepG2 BMP response element reporter, Attagene transcription factor profiling; actives raise or lower the signal. The procedure, abridged: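 HepG2 cells transiently transfected with multiplexed cis-element reporter units were dosed with chemical for 24 h. Reporter mRNA was measured by RT-PCR with fluorescent labelling, HpaI digestion and capillary electrophoresis; bidirectional fitting relative to DMSO.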

In assay [9] the target is Retinoic acid receptor alpha (Homo sapiens) (UniProt P10276). Briefly: ATG_DR5_RAR_CIS: Attagene CIS-FACTORIAL HepG2 Assay for human Retinoic Acid Receptor Alpha (RARE), DR5 submotif (AID 2282934). To be noted: HepG2 Attagene cis-factorial RARE DR5 reporter, mRNA; actives raise or lower the signal. In a few lines:
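Transient MRTU transfection of HepG2; 24 h compound treatment; TriZol RNA, oligo(dT) RT, PCR, FAM labelling, capillary electrophoresis. Bidirectional fit vs DMSO. Endogenous TF activity at DR5 RARE.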

For assay [10], the target named is Transcription factor E2F1 (Homo sapiens) (UniProt Q01094). Briefly: ATG_E2F_CIS: Attagene CIS-FACTORIAL HepG2 Assay for human E2F Transcription Factor 1 (AID 2282935). To be noted: HepG2 Attagene cis-reporter, E2F reporter RNA transcripts; actives raise or lower the signal. The procedure, abridged:
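Gain or loss of reporter transcript, fitted against DMSO, reflects E2F1-driven transcription. Transiently transfected HepG2 dosed 24 h before RNA isolation. Quantified by fluorescent RT-PCR products separated by capillary electrophoresis.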

Assay [11] is described as follows: ATG_E_Box_CIS: Attagene CIS-FACTORIAL HepG2 Assay for human Enhancer Box (E-box) (AID 2282936). To be noted: HepG2 E-box cis-reporter transcription, actives raise or lower the signal. The procedure, abridged:
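E-box-driven reporter transcripts measured in transiently transfected HepG2 after 24 h exposure: RNA reverse-transcribed, PCR-amplified, fluorescently labelled, digested and resolved by capillary electrophoresis. Gain or loss relative to DMSO.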

Assay [12] in a line: ATG_M_61_CIS: Attagene CIS-FACTORIAL HepG2 Assay for M61 Transcription Factor (Internal Marker) (AID 2282937). To be noted: HepG2 Attagene CIS-FACTORIAL M61 internal marker reporter; actives raise or lower the signal. In a few lines:
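Fluorescence from labelled cDNA fragments, separated by capillary electrophoresis, quantifies reporter induction. HepG2 cells bearing transiently transfected cis-promoter MRTUs were incubated with test chemical for 24 h; DMSO defined baseline for gain/loss fitting.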

Assay [13] in a line: ATG_EGR_CIS: Attagene CIS-FACTORIAL HepG2 Assay for human Early Growth Response 1 (EGR1) (AID 2282938). The settings on record: HepG2 Attagene CIS-FACTORIAL EGR reporter mRNA; actives raise or lower the signal. The procedure, abridged:
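Cell-based multiplex transcription assay: HepG2 carrying transfected cis-element reporter units, 24 h chemical treatment. Fluorescence from capillary electrophoresis of RT-PCR products gives mRNA levels; fitting is bidirectional relative to DMSO.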

The nature of assay [14]: ATG_Ets_CIS: Attagene CIS-FACTORIAL HepG2 Assay for human Erythroblast Transformation Specific (ETS) (AID 2282941). To be noted: HepG2 ETS cis-reporter transcription, actives raise or lower the signal. The procedure, abridged:
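RT-PCR/capillary electrophoresis fluorescence read-out of reporter mRNA; HepG2 transient multi-reporter transfection; 24 h compound exposure; gain or loss of signal fitted bidirectionally relative to DMSO.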

The nature of assay [15]: ATG_FoxO_CIS: Attagene CIS-FACTORIAL HepG2 Assay for human Forkhead box O (FoxO) (AID 2282943). The settings on record: HepG2 Attagene cis-reporter, FoxO element, mRNA; actives raise or lower the signal. The procedure, abridged:
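HepG2, transient MRTU transfection (cis element, endogenous TFs). Dose 24 h. TriZol RNA → oligo(dT) RT → PCR → 6-FAM primer extension → HpaI cut → CE. Gain/loss vs DMSO.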

A short description of assay [16]: ATG_GATA_CIS: Attagene CIS-FACTORIAL HepG2 Assay for human GATA Binding Protein (AID 2282944). The settings on record: HepG2 GATA cis-element reporter, Attagene multiplex mRNA; actives raise or lower the signal. The procedure, abridged:
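HepG2 cells transiently transfected with multiplexed cis-element reporter units reflecting endogenous transcription factor activity; reporter mRNA measured after 24 h dosing by RT-PCR, 6-FAM labeling, HpaI digestion and capillary electrophoresis. Bidirectional fitting versus DMSO baseline.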

The nature of assay [17]: ATG_GLI_CIS: Attagene CIS-FACTORIAL HepG2 Assay for human Zinc Finger Protein GLI1 (AID 2282945). The settings on record: HepG2, Attagene cis-factorial reporter mRNA, GLI element; actives raise or lower the signal. The procedure, abridged:
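Bidirectional curve fits relative to DMSO, using reporter mRNA levels from RT-PCR plus capillary electrophoresis. Cells were HepG2 transiently carrying cis-regulated reporter constructs, harvested 24 h after dosing.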

Assay [18] concerns the target Bile acid receptor (Homo sapiens) (UniProt Q96RI1). Briefly: ATG_IR1_CIS: Attagene CIS-FACTORIAL HepG2 Assay for human Nuclear Receptor Subfamily 1 Group H Member 4 (NR1H4), IR1 submotif (AID 2282946). The settings on record: IR1 reporter transcription, actives raise or lower the signal. In a few lines:
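HepG2 cells transiently transfected with multiplexed cis-element reporter units read endogenous transcription factor activity. After 24 h compound exposure, reporter mRNA was quantified by RT-PCR, fluorescent labelling, HpaI digestion and capillary electrophoresis; bidirectional fitting versus DMSO baseline.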

The nature of assay [19]: ATG_M_19_CIS: Attagene CIS-FACTORIAL HepG2 Assay for M19 Transcription Factor (Internal Marker) (AID 2282939). The settings on record: HepG2 Attagene CIS-FACTORIAL M19 internal marker reporter; actives raise or lower the signal. In a few lines: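 HepG2 cells transiently transfected with cis-regulated multiple reporter transcription units were dosed for 24 h; reporter mRNA was quantified by RT-PCR, 6-FAM primer-extension labelling, HpaI digestion and capillary electrophoresis, with bidirectional fitting against DMSO baseline.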

In assay [20] the target is Hepatocyte nuclear factor 3-beta (Homo sapiens) (UniProt Q9Y261). Briefly: ATG_FoxA2_CIS: Attagene CIS-FACTORIAL HepG2 Assay for human Forkhead box A2 (FOXA2) (AID 2282942). To be noted: HepG2 cis-reporter transcription factor activity, 24 h; actives raise or lower the signal. In a few lines:
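In transiently transfected human HepG2 cells, promoter-driven reporter mRNA levels after 24 h chemical exposure are determined via RT-PCR with capillary electrophoresis. DMSO serves as baseline for bidirectional fitting.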

The structures appear in SMILES notation. Calls of active or inactive are those of the source. The calls were made as follows: active = hit-call score of the fitted dose curve at least 0.9, where 1 is the maximum; inactive = score below 0.9.

Sequence of Hepatocyte nuclear factor 3-beta (Homo sapiens) (Q9Y261 whole entry, looked up): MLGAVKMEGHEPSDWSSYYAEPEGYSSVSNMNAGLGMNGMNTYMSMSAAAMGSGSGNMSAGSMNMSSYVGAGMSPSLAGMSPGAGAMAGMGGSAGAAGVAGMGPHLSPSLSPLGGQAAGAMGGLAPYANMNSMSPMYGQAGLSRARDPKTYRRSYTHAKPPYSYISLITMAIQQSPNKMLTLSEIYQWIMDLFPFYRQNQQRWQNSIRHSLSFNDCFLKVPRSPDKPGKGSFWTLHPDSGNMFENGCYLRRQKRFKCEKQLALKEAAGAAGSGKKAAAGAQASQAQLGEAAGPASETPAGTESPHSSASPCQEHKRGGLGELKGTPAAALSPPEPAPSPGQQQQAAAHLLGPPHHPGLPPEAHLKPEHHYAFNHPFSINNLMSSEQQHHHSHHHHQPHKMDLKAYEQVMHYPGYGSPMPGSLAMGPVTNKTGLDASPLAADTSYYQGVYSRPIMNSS
Sequence of Retinoic acid receptor alpha (Homo sapiens) (P10276 whole entry, looked up): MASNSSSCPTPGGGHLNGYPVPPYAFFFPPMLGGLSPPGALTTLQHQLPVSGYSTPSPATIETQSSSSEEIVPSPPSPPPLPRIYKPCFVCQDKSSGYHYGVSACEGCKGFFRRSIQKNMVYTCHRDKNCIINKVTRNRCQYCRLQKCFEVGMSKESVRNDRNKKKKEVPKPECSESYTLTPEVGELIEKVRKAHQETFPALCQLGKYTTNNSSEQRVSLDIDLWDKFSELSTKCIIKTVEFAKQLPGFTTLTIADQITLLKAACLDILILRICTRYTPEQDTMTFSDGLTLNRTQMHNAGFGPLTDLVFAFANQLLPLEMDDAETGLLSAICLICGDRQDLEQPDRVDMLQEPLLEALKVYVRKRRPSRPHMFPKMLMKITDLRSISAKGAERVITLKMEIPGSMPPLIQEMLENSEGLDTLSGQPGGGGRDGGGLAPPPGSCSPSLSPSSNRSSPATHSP
Sequence of Bile acid receptor (Homo sapiens) (Q96RI1 whole entry, looked up): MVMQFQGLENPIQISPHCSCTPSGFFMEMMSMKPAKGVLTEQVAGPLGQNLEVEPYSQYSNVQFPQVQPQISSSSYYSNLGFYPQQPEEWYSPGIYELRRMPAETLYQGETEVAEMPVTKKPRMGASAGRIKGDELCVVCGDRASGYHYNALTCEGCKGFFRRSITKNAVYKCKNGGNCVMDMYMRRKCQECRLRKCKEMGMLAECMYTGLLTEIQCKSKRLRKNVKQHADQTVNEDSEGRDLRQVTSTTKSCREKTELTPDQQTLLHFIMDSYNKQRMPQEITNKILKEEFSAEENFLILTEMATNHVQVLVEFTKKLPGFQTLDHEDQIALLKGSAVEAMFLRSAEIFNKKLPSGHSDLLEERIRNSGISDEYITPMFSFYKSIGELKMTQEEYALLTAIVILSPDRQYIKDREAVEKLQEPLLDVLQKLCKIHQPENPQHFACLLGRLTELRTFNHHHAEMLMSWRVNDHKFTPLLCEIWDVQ
Sequence of Aryl hydrocarbon receptor (Homo sapiens) (P35869 whole entry, looked up): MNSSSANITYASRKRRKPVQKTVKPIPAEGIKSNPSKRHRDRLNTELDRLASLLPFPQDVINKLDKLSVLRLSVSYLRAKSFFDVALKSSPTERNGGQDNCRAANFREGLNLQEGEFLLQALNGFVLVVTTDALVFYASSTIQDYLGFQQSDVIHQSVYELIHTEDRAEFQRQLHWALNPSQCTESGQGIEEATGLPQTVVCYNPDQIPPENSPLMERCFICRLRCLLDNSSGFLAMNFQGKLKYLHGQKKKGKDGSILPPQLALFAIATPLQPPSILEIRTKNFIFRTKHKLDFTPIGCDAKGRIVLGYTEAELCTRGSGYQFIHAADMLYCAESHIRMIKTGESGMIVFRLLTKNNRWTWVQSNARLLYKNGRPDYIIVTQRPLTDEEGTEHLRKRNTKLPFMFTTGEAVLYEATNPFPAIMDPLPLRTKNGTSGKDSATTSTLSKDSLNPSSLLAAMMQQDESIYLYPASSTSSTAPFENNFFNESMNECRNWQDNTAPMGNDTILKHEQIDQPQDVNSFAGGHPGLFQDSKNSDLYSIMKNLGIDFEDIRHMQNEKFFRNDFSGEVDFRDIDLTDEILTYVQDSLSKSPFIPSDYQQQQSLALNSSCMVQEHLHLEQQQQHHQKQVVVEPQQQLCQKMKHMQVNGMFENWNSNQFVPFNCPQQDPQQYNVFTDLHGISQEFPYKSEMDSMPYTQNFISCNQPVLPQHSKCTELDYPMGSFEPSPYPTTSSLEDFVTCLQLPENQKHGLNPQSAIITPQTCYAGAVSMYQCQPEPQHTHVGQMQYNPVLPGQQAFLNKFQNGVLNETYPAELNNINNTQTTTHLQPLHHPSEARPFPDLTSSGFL
Sequence of CCAAT/enhancer-binding protein beta (Homo sapiens) (P17676 whole entry, looked up): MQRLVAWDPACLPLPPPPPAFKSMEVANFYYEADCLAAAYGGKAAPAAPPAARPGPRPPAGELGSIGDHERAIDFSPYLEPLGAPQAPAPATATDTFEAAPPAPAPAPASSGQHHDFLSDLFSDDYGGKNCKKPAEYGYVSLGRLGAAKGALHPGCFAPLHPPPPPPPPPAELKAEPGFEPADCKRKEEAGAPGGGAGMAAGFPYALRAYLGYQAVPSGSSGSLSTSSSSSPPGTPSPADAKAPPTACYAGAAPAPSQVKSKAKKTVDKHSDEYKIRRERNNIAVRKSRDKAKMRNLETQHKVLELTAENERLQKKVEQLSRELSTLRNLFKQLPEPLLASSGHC
Sequence of Transcription factor E2F1 (Homo sapiens) (Q01094 whole entry, looked up): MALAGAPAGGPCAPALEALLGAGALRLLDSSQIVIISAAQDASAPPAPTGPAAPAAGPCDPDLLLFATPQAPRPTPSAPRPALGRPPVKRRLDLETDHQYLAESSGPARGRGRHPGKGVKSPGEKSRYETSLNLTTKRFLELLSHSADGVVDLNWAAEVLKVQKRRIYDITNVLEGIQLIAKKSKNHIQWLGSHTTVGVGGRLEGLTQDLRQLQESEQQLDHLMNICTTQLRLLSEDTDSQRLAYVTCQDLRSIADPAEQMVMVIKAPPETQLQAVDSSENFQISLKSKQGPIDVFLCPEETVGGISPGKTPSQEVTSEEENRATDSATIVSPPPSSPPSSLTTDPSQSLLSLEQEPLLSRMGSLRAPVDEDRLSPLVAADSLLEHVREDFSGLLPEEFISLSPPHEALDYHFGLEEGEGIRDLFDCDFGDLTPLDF

Usually AC50 stands for the midpoint of the concentration-response curve, whichever way the signal moves. For `CCC(Cl)C(Cl)C(Cl)CC(Cl)C(Cl)C(C)Cl` (stereo not drawn), the outcome in assay [1], in assay [2], in [5], in [7], in assay [9] and in assay [10] was inactive. Besides, the call in assay [12], in [13], in assay [14], in assay [15], in assay [16] and in assay [17] was inactive. For the same compound, the AC50 is 47.7 µM (active) in assay [3]; 9.99 µM (active) in [4]; 55.7 µM (active) in assay [6]; 116 µM (active) in assay [8]; 83.9 µM (active) in assay [11]; 10.5 µM (active) in assay [18].

Consider `CCCCC(CC)COC(=O)c1ccc(O)cc1` (stereo not drawn), for which the compound was classed as inactive in assay [1], in [2], in assay [3], in [4], in assay [5] and in [6]. For the same compound, the compound was called inactive in [7], in [8], in assay [9], in assay [10], in assay [11] and in assay [12]. For the same compound, the compound was classed as inactive in [13], in assay [19], in [14], in assay [20], in [16] and in assay [18].

As to `Cc1c(OCC(F)(F)F)ccnc1CS(=O)c1nc2ccccc2[nH]1` (stereo not drawn), the result in assay [1], in assay [2], in [3], in assay [6], in assay [7] and in [9] was inactive. Moreover, the result in assay [10], in assay [11], in assay [12], in [19], in [14] and in [16] was inactive. For the same compound, the compound was called inactive in [17] and in assay [18]. Moreover, the concentration at half-maximal activity (AC50) in assay [4] was 134 µM (active); in assay [5], 1.28 µM (active); in assay [8], 153 µM (active); in assay [13] it was 27.8 µM (active).

`NCC1CCCC(CN)C1` (stereo not drawn): the compound was classed as inactive in assay [1], in assay [2], in [3], in [4], in assay [5] and in assay [6]. For the same compound, the compound was called inactive in [7], in assay [8], in assay [9], in assay [10], in assay [11] and in assay [12]. Moreover, the outcome in [13], in assay [14], in assay [20], in assay [15], in [16] and in assay [17] was inactive. In addition, the result in [18] was inactive.

With `CS(=O)(=O)OCCCCOS(C)(=O)=O`, the compound was classed as inactive in assay [1], in [2], in assay [3], in [4], in assay [6] and in [7]. In addition, the call in assay [8], in assay [9], in assay [10], in assay [11], in [12] and in assay [13] was inactive. Besides, the call in assay [14], in [20], in assay [15], in assay [16] and in assay [17] was inactive. The AC50 in assay [5] was 63.6 µM (active).

Regarding `Cc1ccc(C)o1`, the result in assay [1], in assay [2], in assay [3], in assay [4], in assay [5] and in [6] was inactive. Further, the outcome in assay [7], in assay [8], in assay [9], in assay [10], in [11] and in assay [12] was inactive. The outcome in assay [13], in [19], in [14], in assay [15], in [16] and in assay [18] was inactive.

As to `CCC(C)S` (stereo not drawn), the outcome in assay [1], in [2], in assay [3], in [4], in assay [5] and in assay [6] was inactive. In addition, the call in assay [7], in [8], in [9], in assay [10], in assay [11] and in assay [12] was inactive. Also, the outcome in [13], in assay [19], in assay [14], in assay [15], in assay [16] and in assay [17] was inactive. Moreover, in assay [18], the result was inactive.
